Measured values published in PubChem BioAssay (NCI).
Compounds without any hit were thinned out: in the full panel of roughly 79,000, 15% have a hit. Unmarked numbers belong to inactive results. Activity calls are given as the source filed them. Cut-off read from the data, not from the text of the source: active = growth inhibition above about 70%; inactive = the rest.

Key:
[1] = NCI Yeast Anticancer Drug Screen. Data for the rad50 strain (AID 155);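 note: 0% = growth of vehicle-only cultures of the same strain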; settings: S. cerevisiae rad50 strain growth inhibition, hits give high values
In short: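 Relative growth inhibition (compound vs vehicle) was measured in yeast with a defined repair-gene alteration.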

[2] = NCI Yeast Anticancer Drug Screen. Data for the mec2-1 strain (AID 157); settings: S. cerevisiae mec2-1 strain, hits give high values
In short: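 Using mec2-1 yeast: add compound, measure growth, express inhibition versus vehicle-treated cultures.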

[3] = NCI Yeast Anticancer Drug Screen. Data for the sgs1 mgt1 strain (AID 161);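 note: 0% = growth of cultures given vehicle only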; settings: S. cerevisiae sgs1 mgt1 strain, hits give high values
In short: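 Compounds are added to genetically altered yeast, and growth is compared with cultures given vehicle alone to give percent inhibition.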

[4] = NCI Yeast Anticancer Drug Screen. Data for the cln2 rad14 strain (AID 165);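 note: 0% = growth equal to vehicle treated cultures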; settings: S. cerevisiae cln2 rad14 strain, hits give high values
In short: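 Yeast strain cln2 rad14, bearing defects in cell cycle control and DNA repair, serves as the test system; values reflect growth inhibition compared with vehicle.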

[5] = NCI Yeast Anticancer Drug Screen. Data for the bub3 strain (AID 167); settings: S. cerevisiae bub3 mutant strain, hits give high values
In short: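 Screening used yeast with an engineered genetic alteration affecting cell cycle control. Compound-exposed cultures were compared with vehicle cultures, and reduced growth was taken as inhibition.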

[6] = NCI Yeast Anticancer Drug Screen. Data for the mlh1 rad18 strain (AID 175); settings: S. cerevisiae mlh1 rad18 strain growth inhibition, hits give high values
In short: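 Steps: expose repair-defective yeast to compound; measure growth; express inhibition against vehicle-treated controls.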

[7] = at 5.0 µM (retest, dose inferred, filed as 0.5)
[8] = at 50.0 µM (retest, dose inferred, filed as 5.0)

Structure (SMILES)	growth inhibition [1, 7]	growth inhibition [1, 8]	growth inhibition ([1]; at 50.0 µM)	growth inhibition [2, 7]	growth inhibition [2, 8]	growth inhibition ([2]; at 50.0 µM)	growth inhibition [3, 7]	growth inhibition [3, 8]	growth inhibition ([3]; at 50.0 µM)	growth inhibition [4, 7]	growth inhibition [4, 8]	growth inhibition ([4]; at 50.0 µM)	growth inhibition [5, 7]	growth inhibition [5, 8]	growth inhibition ([5]; at 50.0 µM)	growth inhibition [6, 7]	growth inhibition [6, 8]	growth inhibition ([6]; at 50.0 µM)
CCC(=O)c1ccc2ccc3ccccc3c2c1	6%	60%	62.5%	8%	34%	26.4%	4%	72% (active)	65.2%	4%	45%	-7.25%	12%	87% (active)	68.8%	5%	64%	50.9%
N#CCC1CC(=O)c2[nH]c3ccccc3c2C1 (stereo not given)	-157%	-137%	8.85%	-49%	-54%	7.7%	-64%	-63%	10%	-54%	-74%	28%	-62%	-70%	-15.9%	-123%	-121%	10.4%
CC(C)c1ccc(/C=C2\CSCC3=C2NC(=S)NC3c2ccc(C(C)C)cc2)cc1 (stereo not given)	-6%	83% (active)	98.3% (active)	-17%	92% (active)	98.7% (active)	-13%	87% (active)	98.9% (active)	-3%	83% (active)	98.6% (active)	-13%	95% (active)	98.7% (active)	-4%	94% (active)	98.4% (active)
CCOC(=O)C(C(=O)OCC)C1(c2ccccc2)OC(=O)c2ccccc21 (stereo not given)	0%	13%	0.55%	13%	27%	5.3%	-1%	21%	52.9%	-1%	17%	19.1%	-7%	-6%	8.8%	-4%	5%	-8.55%
Oc1c(Cl)cc(Cl)c2cccnc12	56%	96% (active)	98.8% (active)	31%	98% (active)	99.2% (active)	21%	99% (active)	97.7% (active)	27%	98% (active)	98.2% (active)	64%	97% (active)	98.5% (active)	43%	98% (active)	99% (active)
O=C(Cc1ccccc1)c1ccc(O)c(F)c1	4%	79% (active)	87.3% (active)	6%	85% (active)	77.5% (active)	6%	72% (active)	80.2% (active)	4%	68%	72.4% (active)	7%	88% (active)	82.5% (active)	7%	84% (active)	83.7% (active)
CN(C)CC(CN(C)C)C(=O)c1ccc(Oc2ccccc2)cc1	75% (active)	99% (active)	99.5% (active)	75% (active)	99% (active)	99.7% (active)	85% (active)	99% (active)	99.4% (active)	33%	99% (active)	99.6% (active)	69%	99% (active)	99.5% (active)	90% (active)	99% (active)	99.4% (active)
CCOC(=O)/C=C(\C)OCC	-5%	25%	16.3%	-3%	2%	6.1%	-4%	3%	7.25%	-1%	4%	76% (active)	-5%	-4%	38.9%	-5%	7%	10.4%
S=c1nc(N2CCCCC2)ss1	41%	94% (active)	95.2% (active)	1%	75% (active)	66%	18%	93% (active)	97.2% (active)	17%	70% (active)	57.9%	17%	97% (active)	46.5%	24%	94% (active)	97.2% (active)
C#CCNCc1ccccc1	18%	63%	66.8%	18%	47%	35.5%	11%	63%	89% (active)	0%	32%	29.4%	5%	78% (active)	76.8% (active)	-4%	49%	58.8%
